For assay [1], the target named is Oxysterols receptor LXR-alpha (Homo sapiens) (UniProt Q13133). Nature of the assay: ATG_LXRa_TRANS: Attagene TRANS-FACTORIAL HepG2 Assay for human Liver X Receptor alpha (LXRa) (AID 2282980; active = hit-call score of the fitted dose curve at least 0.9, where 1 is the maximum). As to conditions: HepG2 Attagene TRANS reporter, LXRa transactivation. The procedure, abridged:
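Transient HepG2 transfectants, 24 h dosing, RT-PCR/CE mRNA reporter quantitation; gain-of-signal vs DMSO.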

A short description of assay [2]: ATG_M_06_TRANS: Attagene TRANS-FACTORIAL HepG2 Assay for M06 Transcription Factor (Internal Marker) (AID 2282983; active = hit-call score of the fitted dose curve at least 0.9, where 1 is the maximum). Conditions: HepG2 Attagene TRANS M06 internal marker reporter. Summed up:
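Measured by capillary electrophoresis of fluorescently labelled RT-PCR products, this endpoint reflects reporter mRNA in HepG2 cells harbouring exogenous NR-GAL4 reporter constructs after 24 h exposure, with DMSO as baseline.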

Assay [3] concerns the target Nuclear receptor subfamily 4 group A member 2 (Homo sapiens) (UniProt P43354). Nature of the assay: ATG_NURR1_TRANS: Attagene TRANS-FACTORIAL HepG2 Assay for human Nuclear Receptor Related Protein 1 (NURR1) (AID 2282985; active = hit-call score of the fitted dose curve at least 0.9, where 1 is the maximum). Conditions: HepG2 Attagene TRANS reporter, mRNA readout. Summed up: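 HepG2 / transient MRTU transfection / 24 h compound exposure / RT-PCR + CE fluorescence of reporter mRNA / gain-of-signal vs DMSO.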

For assay [4], the target named is Transcriptional activator Myb (Homo sapiens) (UniProt P10242). The assay is described as follows: ATG_Myb_CIS: Attagene CIS-FACTORIAL HepG2 Assay for human Myeloblastosis (Myb) Proto-Oncogene Transcription Factor (AID 2282986). Conditions: HepG2 Attagene CIS-FACTORIAL Myb reporter transcription; actives raise or lower the signal. Summed up: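 Transiently transfected HepG2 cells carrying a multiplexed cis-promoter reporter set report endogenous Myb activity after 24 h compound exposure. Reporter mRNA is read by RT-PCR with capillary electrophoresis of fluorescent products, fitted bidirectionally against DMSO.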
Transcriptional activator Myb (Homo sapiens), sequence (P10242 whole entry, looked up): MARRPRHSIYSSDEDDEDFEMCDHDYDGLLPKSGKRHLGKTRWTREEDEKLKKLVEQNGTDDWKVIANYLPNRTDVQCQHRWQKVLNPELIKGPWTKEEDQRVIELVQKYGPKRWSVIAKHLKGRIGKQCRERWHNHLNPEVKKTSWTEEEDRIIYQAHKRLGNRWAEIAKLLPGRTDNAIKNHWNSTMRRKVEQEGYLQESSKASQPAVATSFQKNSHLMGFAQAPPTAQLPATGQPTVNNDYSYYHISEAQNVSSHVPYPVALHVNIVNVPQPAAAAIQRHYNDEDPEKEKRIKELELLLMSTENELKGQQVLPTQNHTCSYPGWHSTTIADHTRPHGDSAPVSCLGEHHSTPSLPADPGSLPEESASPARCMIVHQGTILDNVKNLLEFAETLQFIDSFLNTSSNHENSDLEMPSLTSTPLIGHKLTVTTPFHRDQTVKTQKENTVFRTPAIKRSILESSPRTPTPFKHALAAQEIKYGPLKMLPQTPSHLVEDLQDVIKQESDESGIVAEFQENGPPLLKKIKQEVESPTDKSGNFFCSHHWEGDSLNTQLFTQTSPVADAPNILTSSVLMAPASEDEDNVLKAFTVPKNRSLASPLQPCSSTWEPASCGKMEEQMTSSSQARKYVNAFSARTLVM

Assay [5] addresses Nuclear respiratory factor 1 (Homo sapiens) (UniProt Q16656). Nature of the assay: ATG_NRF1_CIS: Attagene CIS-FACTORIAL HepG2 Assay for human Nuclear Respiratory Factor 1 (NRF1) Orphan Gene (AID 2282987). As to conditions: HepG2 NRF1 cis-element reporter, Attagene multiplex; actives raise or lower the signal. The procedure, abridged: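 HepG2 cells transiently transfected with multiple cis-regulated reporter units, exposed 24 h. Reporter mRNAs measured by RT-PCR, fluorescent labelling, HpaI digestion and capillary electrophoresis; bidirectional fitting against DMSO.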

The nature of assay [6]: ATG_NFI_CIS: Attagene CIS-FACTORIAL HepG2 Assay for human Nuclear Factor I (NFI) (AID 2282989). As to conditions: HepG2 cis-regulatory reporter, NFI response element transcription; actives raise or lower the signal. Summed up:
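Read-out: reporter mRNA via RT-PCR plus capillary electrophoresis with fluorescence detection. Transiently transfected HepG2 (endogenous TF activity on cis promoters), 24 h compound exposure; gain or loss of signal fitted against DMSO.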

For assay [7], the target named is Myc proto-oncogene protein (Homo sapiens) (UniProt P01106). The assay is described as follows: ATG_Myc_CIS: Attagene CIS-FACTORIAL HepG2 Assay for human Myelocytomatosis (Myc) Proto-Oncogene Transcription Factor (AID 2282990). Conditions: HepG2, Attagene cis-reporter transcription factor activity; actives raise or lower the signal. The procedure, abridged: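 Read-out: fluorescent reporter mRNA fragments resolved by capillary electrophoresis after RT-PCR. Human HepG2 liver cells carried transfected cis-element reporter units and were dosed for 24 h. Gain or loss of signal fitted relative to DMSO baseline.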
Myc proto-oncogene protein (Homo sapiens), sequence (P01106 whole entry, looked up, the tested form may be a part): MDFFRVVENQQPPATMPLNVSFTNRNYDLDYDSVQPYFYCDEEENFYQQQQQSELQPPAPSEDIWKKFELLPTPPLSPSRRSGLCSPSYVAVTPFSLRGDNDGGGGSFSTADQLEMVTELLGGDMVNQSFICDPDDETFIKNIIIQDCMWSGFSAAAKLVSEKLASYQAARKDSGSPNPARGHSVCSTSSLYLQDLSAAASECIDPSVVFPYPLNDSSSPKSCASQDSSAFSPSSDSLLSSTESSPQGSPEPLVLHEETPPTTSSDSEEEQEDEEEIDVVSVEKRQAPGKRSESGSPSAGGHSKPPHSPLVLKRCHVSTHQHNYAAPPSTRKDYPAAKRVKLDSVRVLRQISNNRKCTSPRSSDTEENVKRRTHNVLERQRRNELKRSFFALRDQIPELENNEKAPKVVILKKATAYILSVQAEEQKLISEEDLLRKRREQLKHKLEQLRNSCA

Assay [8] can be described thus: ATG_NF_kB_CIS: Attagene CIS-FACTORIAL HepG2 Assay for human Nuclear Factor Kappa B (NF-kB) (AID 2282991). Conditions: HepG2 Attagene cis-factorial NF-kB reporter mRNA; actives raise or lower the signal. The procedure, abridged: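 HepG2 cells transfected with cis-promoter-driven reporter units, so endogenous transcription factor activity is measured. Reporter mRNA quantified 24 h after dosing by RT-PCR and capillary electrophoresis, with bidirectional fitting against DMSO.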

Assay [9] is described as follows: ATG_NRF2_ARE_CIS: Attagene CIS-FACTORIAL HepG2 Assay for human Nuclear Factor Erythroid 2 Related Factor 2 (NFR2) response to Antioxidant Response Elements (ARE) (AID 2282992).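 For AC50: reporter mRNA level measured by RT-PCR and capillary electrophoresis fluorescence.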 As to conditions: HepG2 Attagene ARE/NRF2 reporter, transcription factor activity; actives raise or lower the signal. Summed up:
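Cis-factorial assay: transfected HepG2 reporter library, 24 h dosing, mRNA readout via RT-PCR/CE; DMSO-referenced bidirectional analysis.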

Assay [10] can be described thus: ATG_Oct_MLP_CIS: Attagene CIS-FACTORIAL HepG2 Assay for human Octamer-Binding Transcription Factor (Oct) (AID 2282993). Conditions: HepG2 Attagene cis-factorial Oct reporter, mRNA; actives raise or lower the signal. Summed up:
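Read-out: reporter mRNA via RT-PCR plus capillary electrophoresis of 6-FAM-labelled fragments. Transiently transfected HepG2, 24 h exposure, endogenous TF activity on cis elements. Gain or loss of signal fitted relative to DMSO.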

Assay [11] addresses Cellular tumor antigen p53 (Homo sapiens) (UniProt P04637). Nature of the assay: ATG_p53_CIS: Attagene CIS-FACTORIAL HepG2 Assay for human p53 Transcription Factor (AID 2282994). Conditions: HepG2 p53 cis-element reporter, Attagene mRNA; actives raise or lower the signal. Summed up:
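Using HepG2 hepatoma cells carrying cis-acting multiplexed reporters, mRNA induction is detected after a 24 h exposure. Gain- and loss-of-signal responses are fitted relative to DMSO-treated cells.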

Assay [12] in a line: BSK_3C_TissueFactor: BioMAP Diversity Plus: 3C Assay for Tissue Factor Biomarker Activity (AID 2282997). As to conditions: BioMAP 3C HUVEC, tissue factor biomarker readout; actives raise or lower the signal. The procedure, abridged:
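Values derive from bidirectional curve fitting against DMSO of Tissue Factor ELISA signals, taken 24 h after dosing primary human umbilical vein endothelial cells.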

Assay [13] can be described thus: BSK_3C_uPAR: BioMAP Diversity Plus: 3C Assay for Urokinase-type plasminogen activator receptor (uPAR) Biomarker Activity (AID 2282998). Conditions: BioMAP 3C HUVEC, uPAR biomarker ELISA; actives raise or lower the signal. The procedure, abridged: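 HUVEC primary cells; 24 h post-dose; uPAR by ELISA; gain or loss of signal fitted bidirectionally vs DMSO baseline.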
Background: An ELISA detects its analyte on a solid surface through an enzyme-linked reagent.

Assay [14] in a line: BSK_3C_VCAM1: BioMAP Diversity Plus: 3C Assay for Vascular cell adhesion molecule 1 (VCAM1) Biomarker Activity (AID 2282999). As to conditions: BioMAP 3C HUVEC, VCAM1 ELISA, cytokine-stimulated; actives raise or lower the signal. The procedure, abridged:
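Human umbilical vein endothelial cells (3C system), biomarker read by ELISA 24 h after dosing; bidirectional fit against DMSO baseline. Cytotoxicity tracked by SRB total-protein staining in parallel cultures at biomarker time.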

Assay [15] concerns the target Oxysterols receptor LXR-beta (Homo sapiens) (UniProt P55055). The assay is described as follows: ATG_LXRb_TRANS: Attagene TRANS-FACTORIAL HepG2 Assay for human Liver X Receptor beta (LXRb) (AID 2282981; active = hit-call score of the fitted dose curve at least 0.9, where 1 is the maximum). Conditions: HepG2 Attagene TRANS GAL4-LXRb reporter, mRNA. Summed up: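 Gain-of-signal mRNA reporter endpoint, DMSO as negative control. Transiently transfected HepG2 cells carrying the NR-Gal4 chimera and GAL4-UAS reporter units were treated 24 h; transcripts quantified by RT-PCR and capillary electrophoresis fluorescence.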

Assay [16] in a line: ATG_M_32_TRANS: Attagene TRANS-FACTORIAL HepG2 Assay for M32 Transcription Factor (Internal Marker) (AID 2282984; active = hit-call score of the fitted dose curve at least 0.9, where 1 is the maximum;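 note: transcript level of a background control reporter unit measured by RT-PCR and capillary electrophoresis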). Conditions: HepG2 Attagene TRANS M32 internal marker reporter. The procedure, abridged:
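Capillary electrophoresis of 6-FAM-labelled reporter fragments gives the signal; data fitted for gain over DMSO negative control. Source: HepG2 cells bearing transient multiple reporter transcription units, 24 h exposure.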

In assay [17] the target is Bile acid receptor (Homo sapiens) (UniProt Q96RI1). Nature of the assay: ATG_FXR_TRANS: Attagene TRANS-FACTORIAL HepG2 Assay for Farnesoid X Receptor (FXR) (AID 2282979; active = hit-call score of the fitted dose curve at least 0.9, where 1 is the maximum;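 note: hits raise reporter mRNA above DMSO so AC50 marks FXR activation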). Conditions: HepG2 Attagene TRANS FXR-GAL4 reporter transcription. The procedure, abridged:
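Chimeric FXR-GAL4 activity in transiently transfected human HepG2 liver cells is scored as induction of reporter mRNA after 24 h of dosing. Detection uses RT-PCR with fluorescent labelling and capillary electrophoresis, with DMSO serving as baseline.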

In assay [18] the target is Hepatocyte nuclear factor 4-alpha (Homo sapiens) (UniProt P41235). The assay is described as follows: ATG_HNF4a_TRANS: Attagene TRANS-FACTORIAL HepG2 Assay for human Hepatocyte Nuclear Factor 4 alpha (HNF4a) (AID 2282982; active = hit-call score of the fitted dose curve at least 0.9, where 1 is the maximum). As to conditions: HepG2 HNF4a transactivation reporter, mRNA readout. Summed up:
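Gain-of-signal mRNA induction, relative to DMSO vehicle, was read after 24 h compound treatment of HepG2 cells bearing transfected GAL4-UAS reporters. Detection used RT-PCR, 6-FAM primer extension and capillary electrophoresis.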

“And” between values parts separate entries of the source, which are not always exact repeats. Equal entries are not always repeated. Records with an inconclusive call do not appear. A structure can be active in one record and inactive in another. The source made the active and inactive calls. Rule for the calls, unless noted: active = hit-call score of the fitted dose curve at least 0.9, where 1 is the maximum; inactive = score below 0.9.

As usually defined, the AC50 is the midpoint of the concentration-response curve, whichever way the signal moves.

Nuclear receptor subfamily 4 group A member 2 (Homo sapiens), sequence (P43354 whole entry, looked up): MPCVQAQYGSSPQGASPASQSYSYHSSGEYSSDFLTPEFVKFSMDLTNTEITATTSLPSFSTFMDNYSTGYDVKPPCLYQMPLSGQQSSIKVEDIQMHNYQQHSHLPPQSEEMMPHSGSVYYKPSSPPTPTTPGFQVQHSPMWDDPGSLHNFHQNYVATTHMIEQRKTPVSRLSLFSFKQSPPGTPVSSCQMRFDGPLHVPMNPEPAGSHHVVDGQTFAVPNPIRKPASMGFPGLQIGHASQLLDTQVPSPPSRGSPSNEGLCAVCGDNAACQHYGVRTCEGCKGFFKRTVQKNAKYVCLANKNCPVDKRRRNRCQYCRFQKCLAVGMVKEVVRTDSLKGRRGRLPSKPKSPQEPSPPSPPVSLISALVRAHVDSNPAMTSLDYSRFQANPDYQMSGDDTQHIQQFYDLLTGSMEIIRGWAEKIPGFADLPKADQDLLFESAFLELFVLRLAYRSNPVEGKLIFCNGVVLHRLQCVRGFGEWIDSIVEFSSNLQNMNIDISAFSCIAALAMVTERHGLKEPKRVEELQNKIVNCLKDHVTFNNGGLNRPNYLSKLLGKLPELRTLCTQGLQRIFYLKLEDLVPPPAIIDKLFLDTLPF
Nuclear respiratory factor 1 (Homo sapiens), sequence (Q16656 whole entry, looked up): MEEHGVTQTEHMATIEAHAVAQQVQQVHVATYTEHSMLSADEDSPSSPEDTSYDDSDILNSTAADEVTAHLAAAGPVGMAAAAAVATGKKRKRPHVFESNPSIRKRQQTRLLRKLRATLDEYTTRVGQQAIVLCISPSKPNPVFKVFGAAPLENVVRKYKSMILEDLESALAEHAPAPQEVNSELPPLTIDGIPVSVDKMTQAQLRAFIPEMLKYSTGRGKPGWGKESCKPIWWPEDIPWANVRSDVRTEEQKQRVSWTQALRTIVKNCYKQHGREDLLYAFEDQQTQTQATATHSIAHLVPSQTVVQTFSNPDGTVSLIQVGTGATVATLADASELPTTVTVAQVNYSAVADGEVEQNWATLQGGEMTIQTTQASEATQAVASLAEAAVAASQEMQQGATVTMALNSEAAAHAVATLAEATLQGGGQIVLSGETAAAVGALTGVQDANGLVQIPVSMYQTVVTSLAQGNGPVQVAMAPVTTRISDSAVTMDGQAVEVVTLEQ
Oxysterols receptor LXR-alpha (Homo sapiens), sequence (Q13133 whole entry, looked up): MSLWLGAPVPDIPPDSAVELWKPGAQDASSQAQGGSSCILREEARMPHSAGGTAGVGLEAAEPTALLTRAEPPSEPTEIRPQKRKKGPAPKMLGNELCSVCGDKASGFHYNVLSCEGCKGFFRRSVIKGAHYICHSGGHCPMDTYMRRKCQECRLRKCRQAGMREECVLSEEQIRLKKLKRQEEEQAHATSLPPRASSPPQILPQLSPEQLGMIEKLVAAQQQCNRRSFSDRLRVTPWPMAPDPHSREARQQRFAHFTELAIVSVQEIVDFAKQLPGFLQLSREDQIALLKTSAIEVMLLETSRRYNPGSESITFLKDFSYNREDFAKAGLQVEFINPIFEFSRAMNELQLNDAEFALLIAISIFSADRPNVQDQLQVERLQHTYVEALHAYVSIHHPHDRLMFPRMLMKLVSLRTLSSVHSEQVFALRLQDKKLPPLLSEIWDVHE
Cellular tumor antigen p53 (Homo sapiens), sequence (P04637 whole entry, looked up): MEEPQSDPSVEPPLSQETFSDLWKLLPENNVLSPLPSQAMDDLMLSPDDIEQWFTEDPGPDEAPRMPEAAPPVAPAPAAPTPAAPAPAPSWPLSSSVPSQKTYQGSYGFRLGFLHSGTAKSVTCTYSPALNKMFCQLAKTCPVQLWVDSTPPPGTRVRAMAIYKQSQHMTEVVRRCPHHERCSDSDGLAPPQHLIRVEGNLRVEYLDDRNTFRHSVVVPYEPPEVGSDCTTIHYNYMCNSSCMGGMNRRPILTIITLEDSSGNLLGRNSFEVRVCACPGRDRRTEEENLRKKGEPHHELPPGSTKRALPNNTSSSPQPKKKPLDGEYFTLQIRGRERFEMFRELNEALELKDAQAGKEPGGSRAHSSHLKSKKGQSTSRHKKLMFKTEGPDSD
Oxysterols receptor LXR-beta (Homo sapiens), sequence (P55055 whole entry, looked up, the tested form may be a part): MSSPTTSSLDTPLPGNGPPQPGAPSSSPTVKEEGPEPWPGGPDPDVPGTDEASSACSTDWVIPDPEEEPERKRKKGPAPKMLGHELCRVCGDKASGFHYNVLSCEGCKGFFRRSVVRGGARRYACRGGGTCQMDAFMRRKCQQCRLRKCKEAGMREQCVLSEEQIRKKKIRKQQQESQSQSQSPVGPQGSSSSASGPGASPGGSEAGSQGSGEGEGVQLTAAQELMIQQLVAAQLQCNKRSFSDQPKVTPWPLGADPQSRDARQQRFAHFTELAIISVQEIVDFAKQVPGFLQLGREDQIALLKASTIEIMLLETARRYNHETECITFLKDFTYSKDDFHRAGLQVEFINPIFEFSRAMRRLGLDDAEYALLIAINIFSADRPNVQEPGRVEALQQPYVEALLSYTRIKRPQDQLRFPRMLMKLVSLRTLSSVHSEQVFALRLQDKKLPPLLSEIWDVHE
Hepatocyte nuclear factor 4-alpha (Homo sapiens), sequence (P41235 whole entry, looked up, the tested form may be a part): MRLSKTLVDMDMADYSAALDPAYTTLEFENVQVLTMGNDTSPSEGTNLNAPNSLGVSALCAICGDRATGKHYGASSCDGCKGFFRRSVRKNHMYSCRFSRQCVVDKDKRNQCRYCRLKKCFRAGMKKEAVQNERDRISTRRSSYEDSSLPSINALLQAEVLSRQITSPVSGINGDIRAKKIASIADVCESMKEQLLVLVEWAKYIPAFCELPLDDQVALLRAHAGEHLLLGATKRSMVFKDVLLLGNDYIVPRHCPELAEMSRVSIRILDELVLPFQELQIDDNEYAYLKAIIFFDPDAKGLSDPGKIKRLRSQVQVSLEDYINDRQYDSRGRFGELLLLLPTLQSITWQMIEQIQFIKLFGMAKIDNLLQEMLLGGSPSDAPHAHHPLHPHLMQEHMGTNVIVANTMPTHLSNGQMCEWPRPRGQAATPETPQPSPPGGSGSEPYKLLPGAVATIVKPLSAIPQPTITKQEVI
Bile acid receptor (Homo sapiens), sequence (Q96RI1 whole entry, looked up, the tested form may be a part): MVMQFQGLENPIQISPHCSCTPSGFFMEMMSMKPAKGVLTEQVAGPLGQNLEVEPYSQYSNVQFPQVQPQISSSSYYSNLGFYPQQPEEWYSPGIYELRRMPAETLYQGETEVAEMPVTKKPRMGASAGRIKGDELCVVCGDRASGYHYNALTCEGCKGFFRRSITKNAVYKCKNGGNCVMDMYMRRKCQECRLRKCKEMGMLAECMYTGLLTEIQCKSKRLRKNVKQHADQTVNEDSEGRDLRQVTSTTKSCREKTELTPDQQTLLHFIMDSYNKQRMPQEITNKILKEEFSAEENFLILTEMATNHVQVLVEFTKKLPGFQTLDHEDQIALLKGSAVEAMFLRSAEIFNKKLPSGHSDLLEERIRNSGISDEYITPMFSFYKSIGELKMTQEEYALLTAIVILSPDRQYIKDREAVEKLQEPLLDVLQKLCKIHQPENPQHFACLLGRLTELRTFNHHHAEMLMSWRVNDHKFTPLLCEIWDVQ

For the compound `CC1=CC2C3C=CC(C3)C2C1C` (stereo not drawn), the result in [1], in [2], in [3], in assay [4], in assay [5] and in assay [7] was inactive. Further, the compound was classed as inactive in assay [8], in [10], in assay [12], in [13] and in assay [14]. Moreover, the AC50 in assay [6] is 100 µM (active); in assay [9] it was 50.6 µM (active); in assay [11], 80.4 µM (active).

Consider `CCN(CCO)S(=O)(=O)C(F)(F)C(F)(F)C(F)(F)C(F)(F)C(F)(F)C(F)(F)C(F)(F)C(F)(F)F`, for which the compound was called inactive in assay [1], in assay [15], in assay [2], in [16], in [3] and in assay [4]. The compound was called inactive in [5], in [6], in [7], in [8], in [11] and in assay [13]. In addition, the outcome in assay [14] was inactive. For the same compound, the AC50 in [9] is 110 µM (active); in assay [10] it was 15.4 µM (active); in assay [12] it was 55.1 µM (active) and 9.9 µM (active); in assay [13], 8.1 µM (active).

For `N#Cc1ccccc1O`, the call in [1], in assay [2], in assay [3], in assay [4], in assay [5] and in [6] was inactive. Also, the result in assay [7], in [8] and in [9] was inactive.

With `CC(O)C#CC(C)O` (stereo not drawn), the outcome in [17], in [1], in assay [2], in assay [16], in [3] and in assay [4] was inactive. The result in assay [10] was inactive. For the same compound, the AC50 is 151 µM (active) in [18]; 143 µM (active) in assay [5]; 127 µM (active) in [6]; 53.3 µM (active) in assay [7]; 84 µM (active) in assay [8]; 24.9 µM (active) in [9]. For the same compound, the AC50 in assay [11] was 167 µM (active).

Consider `CC(C)OC(=O)COc1ccc(Cl)cc1Cl`, for which the result in assay [18], in assay [16], in [3], in [4], in assay [5] and in assay [6] was inactive. Further, the call in assay [7], in assay [8], in assay [9] and in assay [11] was inactive.

Regarding `O=C(F)C1(F)C(F)(F)C(F)(F)C(F)(F)C(F)(F)C1(F)F`, the outcome in [17], in assay [1], in assay [15], in [16], in assay [3] and in [4] was inactive. The compound was called inactive in [5], in assay [6], in assay [7], in assay [8], in assay [9] and in assay [11]. Besides, the result in assay [12] and in [13] was inactive.

These data come from PubChem BioAssay (EPA / NIEHS).
